# Source: PubChem
# Anthrax LF prot: blocks Bacillus anthracis lethal factor protease; P15917; multiplex microsphere protease cleavage assay, LF; inhibition, % at 10 µM; 0.12% of 360,000 active; AID 588501
# Bead autofluor: counter-screen for toxin protease inhibitors: compound fluorescence | compound autofluorescence counterscreen, microsphere flow cytometry; hits give high values | AID 624483 | fluorescence intensity (no concentration beside the values) | 3.1% of 360,000 active; in the data active = fluorescence intensity above about 16000; inconclusive = no clear call, values can overlap the other calls
# MazEF act: activators of E. coli MazEF toxin-antitoxin RNase; FAM/BHQ RNA-DNA oligo cleavage fluorescence, 5 h; activation, % at 20 µM; 0.32% of 350,000 active; AID 504720; in the data active = activation above about 50%
# Target sequence (P0AE70 whole entry, looked up): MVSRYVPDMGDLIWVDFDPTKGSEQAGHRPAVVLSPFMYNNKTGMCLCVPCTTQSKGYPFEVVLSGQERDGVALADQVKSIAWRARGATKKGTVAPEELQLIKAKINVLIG
# Vc quorum ag: inducers of Vibrio cholerae quorum light production without autoinducers; 0.16% of 350,000 active; V. cholerae BH1578 lux reporter, luminescence, 6 h; AID 588436; activation, % at 18.7 µM; in the data active = activation mostly above about 9.7%, no sharp cut-off; inconclusive = no clear call, values can overlap the other calls; inactive = mostly below about 3.7%
# BoNT-A LC inh2: BoNT A light chain protease inhibition; multiplex microsphere protease substrate cleavage, flow cytometry; 0.17% of 360,000 active; AID 588499; inhibition, % at 10 µM
# BoNT-F LC inh: inhibitors of Botulinum neurotoxin F light chain protease; 0.22% of 360,000 active; Multiplex microsphere protease cleavage assay, flow cytometry; inhibition, % at 10 µM; AID 588497; in the data active = inhibition above about 35%, passing the limit was not always enough; inconclusive = no clear call, values can overlap the other calls
# Hits are given with their value; i = inactive; ? = inconclusive; nt = no result given; + = active, no number; ! = not active in a repeat. Rows were chosen to be rich in hits. Some 3.9% of all compounds tested hit in one or more screens of this group. Cut-off read from the data, not from the text of the source, unless noted: active = inhibition above about 30%; inconclusive = no clear call, values can overlap the other calls; inactive = below that.
SMILES,Anthrax LF prot,Bead autofluor,MazEF act,Vc quorum ag,BoNT-A LC inh2,BoNT-F LC inh
CC(C)(C)NC(=O)C(c1ccncc1)N(Cc1ccc(F)cc1)C(=O)c1ccc(-c2ccccc2)[nH]1 (stereo not given),i,i,i,i,i,i
CCN(CC)c1ncnc2c1ncn2[C@H]1CN(Cc2ccccc2)C[C@@H](CO)O1,i,i,nt,i,i,i
CCCNC(=O)C1(C)CCCN(Cc2cc(-c3ccccc3)nn2C)C1 (stereo not given),i,i,nt,i,i,i
c1ccc(NC2=Nc3cccc4cccc2c34)cc1,i,i,i,i,i,i
Clc1ccc2nc(-c3ccccc3)c(CN3CCOCC3)n2c1,i,23584,i,i,i,i
CC1=C2C3OC(=O)C(C)C3CCC2(C)C=C(Br)C1=O (stereo not given),i,i,i,i,i,i
CCOc1ccc(OCC)c(S(=O)(=O)N2CCCCC2C)c1 (stereo not given),i,16721,i,i,i,i
CCCCOC(=O)Nc1cc(OC)c(Cl)cc1OC,i,23042,i,i,i,i
COc1ccc(-c2cn3cccnc3n2)cc1NC(=O)CC(C)C,i,i,i,i,i,i
O=C(O)CCCCCN1C(=O)/C(=C\c2ccc(-c3ccc(Cl)cc3)o2)SC1=S,i,i,i,i,42.7,i
CC1CC(NC(=O)C2(C)CC2(Cl)Cl)CC(C)(C)C1 (stereo not given),i,20800,i,i,i,i
CCNS(=O)(=O)c1ccc(NS(=O)(=O)c2cc(C)ccc2C)cc1,i,i,i,i,i,i
CS(=O)(=O)c1cnc2c(-c3ccc(F)cc3)cnn2c1N,i,20368,i,i,?,i
C=CCSc1nc(N)c(C#N)c(-c2ccccc2)c1C#N,i,21076,i,i,i,i
COc1cccc(CC(C(=O)Nc2cc(C)ccc2C)c2nn[nH]n2)c1OC (stereo not given),i,22565,i,i,i,i
COc1ccccc1NS(=O)(=O)c1ccc(C)c(C(=O)NCCCN2CCCC2=O)c1,i,i,i,i,i,i
N#C/C(=C\c1c[nH]c2ccccc12)C(N)=O,i,i,i,i,i,?
Cc1nc2c(C(=O)NCc3ccc4c(c3)OCO4)cnn2c(C)c1Cc1ccc(F)cc1Cl,i,i,i,i,i,i
O=C(Nc1cccnc1)c1ccccc1-c1nc(-c2ccccc2F)no1,i,21936,i,i,i,i
Cc1ccc(C(=O)NNC(=O)Cc2nc3nc(C)cc(C)n3n2)cc1,i,i,i,i,i,i
CCOc1ccc(N/C(C)=C/C(=O)c2ccc(C)o2)cc1,i,i,i,nt,i,i
CCOC(=O)N1CCc2c(sc3ncn(Cc4ccc(F)cc4)c(=O)c23)C1,i,i,i,i,i,i
O=C(Nn1c(C2CCC2)nc2ccccc2c1=O)C1CCC1,i,16974,i,i,i,i
O=C(NCc1ccc(F)cc1)N1CCN(S(=O)(=O)c2ccccc2F)CC1,i,i,i,i,i,i
CCOC(=O)c1ccc(CC(=O)c2oc3cc(O)ccc3c2C)o1,i,i,67,i,i,i
SMILES,Anthrax LF prot,Bead autofluor,MazEF act,Vc quorum ag,BoNT-A LC inh2,BoNT-F LC inh
COc1ccc(-c2cn3cccnc3n2)cc1NC(=O)c1ccc(Br)o1,i,20830,i,i,i,i
CCc1ccccc1N1CSC2=C(C#N)C(c3cc(OC)c(OC)cc3OC)CC(=O)N2C1 (stereo not given),i,i,i,i,i,i
c1ccc(-c2nc(C3CCCCC3)no2)cc1,i,i,i,i,i,i
Cc1c(CC(=O)NCC(=O)NCC(=O)N[C@@H](Cc2ccccc2)C(=O)O)c(=O)oc2c(C)c(O)ccc12,i,i,nt,i,i,i
COc1ccc(NC(=O)c2nn(C34CC5CC(CC(C5)C3)C4)cc2[N+](=O)[O-])cc1,i,i,i,i,i,i
Cc1c(N=Cc2ccncc2)c(=O)n(-c2ccccc2)n1C,i,i,i,i,i,i
CC(C)C(C(=O)Nc1ccc2c(c1)OCO2)N1C(=O)c2ccccc2C1=O (stereo not given),i,20817,i,i,?,i
Cc1ccc(S(=O)(=O)Nc2ccc(Nc3ccccc3)cc2)cc1,i,i,i,i,i,i
CC[C@]12c3[nH]c4cc(-c5ccco5)ccc4c3CCN1C(=O)[C@@H](CC(=O)NC(C)(C)C)C[C@@H]2C(=O)N1CCN(C(=O)c2ccco2)CC1,i,i,i,i,i,i
O=C(Nc1cccc2nsnc12)c1cccs1,i,21640!,i,i,i,i
COc1nc(Nc2ccc(O)cc2)nc(OC(C(F)(F)F)C(F)(F)F)n1,i,16552,i,i,i,i
CC(C)COC(=O)CCn1[nH]c(=O)c2ccccc2c1=O,i,22405,i,i,?,i
CN(CCc1ccccc1)C1CCCN(S(=O)(=O)CC(F)(F)F)C1 (stereo not given),i,i,i,i,i,?
COC(=O)CNC(=O)CNC(=O)Nc1ccccc1,i,19345,i,i,?,i
Cc1cc(C)c2c(n1)SCC(=O)N2CC(=O)Nc1ccc(Br)c(C)c1,nt,nt,i,i,nt,nt
O=C(CSc1ncn(-c2ccccc2)n1)NCc1ccccc1,i,23754,i,i,?,i
Cc1ccc(S(=O)(=O)CCSc2ccc(C(F)(F)F)cn2)cc1,?,i,i,i,i,35.6
O=C(O)c1cccc(CSc2nnc(-c3ccco3)o2)c1,i,i,i,i,i,i
CCn1nc(C)c(CN2CCc3c([nH]c4ccccc34)C2c2ccc(F)c(OC)c2)c1C (stereo not given),i,i,i,i,i,i
CCOC(=O)c1cc(OC(=O)c2cccc([N+](=O)[O-])c2)n(-c2ccccc2)n1,i,17208,i,i,?,i
Cc1nn(Cc2ccc(Cl)c(Cl)c2)c(C)c1NC(=O)c1noc2c1CCCCC2,i,17489,i,i,?,i
CCC(C)n1c(SCC(=O)Nc2ccccc2C(F)(F)F)nc2ccsc2c1=O (stereo not given),i,21867,i,i,i,i
NC(CO)C(=O)NNCc1ccc(O)c(O)c1O (stereo not given),i,i,223,i,i,i
COc1ccc(S(=O)(=O)Cc2ccc(C(=O)NCCCN(C)c3ccccc3)o2)cc1,i,22186,i,i,?,i
CCOC(=O)CC(=O)CSc1nc2ccc(C)cc2cc1C#N,i,i,i,i,i,i
COc1ccc(CN2CCN(C3CCSCC3)CC2CCO)c(C)c1C (stereo not given),i,i,i,i,i,i
C=CCSc1ncccc1C(=O)NCc1ccccc1,i,21460,i,i,i,i
O=C(c1ccc(Cl)cc1)N1CCC(c2nc(-c3cccs3)no2)CC1,i,23989,i,i,i,i
C=CCn1c(O)c(C(CC)=NCc2ccco2)c(=O)[nH]c1=O,i,i,i,i,?,?
